Test results published in PubChem BioAssay AID1220 (Sanford-Burnham Center for Chemical Genomics, 2008).
The whole screen tested about 190,000 compounds, of which about 1,300 (0.68%) were called active. For the sample, actives were picked, then their nearest neighbours and some compounds at random. Values without a mark were called inactive. Rule as the data show it: active = inhibition above about 50%; inactive = the rest.

What follows are compounds tested against Mannose-6-phosphate isomerase (Homo sapiens) (UniProt P34949) (assay: MPI inhibition at elevated mannose 6-phosphate – biochemical, fluorescence intensity, high mannose 6-phosphate, primary screen (AID 1220)). Conditions: recombinant PMI enzyme, coupled fluorescence intensity; at 20 µM; active compounds read high.
Sequence of Mannose-6-phosphate isomerase (Homo sapiens) (P34949 whole entry, looked up): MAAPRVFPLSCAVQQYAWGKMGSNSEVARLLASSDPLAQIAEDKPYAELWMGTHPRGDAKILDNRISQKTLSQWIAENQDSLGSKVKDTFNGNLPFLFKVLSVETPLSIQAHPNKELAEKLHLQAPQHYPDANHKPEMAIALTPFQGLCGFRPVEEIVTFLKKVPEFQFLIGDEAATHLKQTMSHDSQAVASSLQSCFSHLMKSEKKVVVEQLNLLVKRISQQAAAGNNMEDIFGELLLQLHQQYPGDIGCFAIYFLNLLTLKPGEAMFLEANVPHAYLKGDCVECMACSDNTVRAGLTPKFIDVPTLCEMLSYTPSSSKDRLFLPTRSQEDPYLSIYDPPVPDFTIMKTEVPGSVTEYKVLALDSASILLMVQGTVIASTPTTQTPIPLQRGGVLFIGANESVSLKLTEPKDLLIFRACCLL

Row | SMILES | inhibition
1 | C=CCOc1c(Br)cc(CNc2ccc(NC(=O)C(C)C)c(OC)c2)cc1OCC | 57.7% (active)
2 | N#Cc1cnc2c(-c3ccccc3)c(-c3ccccc3)nn2c1N | 15.3%
3 | O=C1c2ccccc2C(=O)c2c1oc(C(F)(F)F)c2C(=O)c1ccccc1 | -32.9%
4 | Clc1cccc(CN2COc3c(cc(Cl)c4cccnc34)C2)c1 | 51.8% (active)
5 | O=C(Cn1cnc2ccccc2c1=O)Nc1ccc2c(c1)OCCO2 | 52.9% (active)
6 | CC(=O)NC(CC(=O)NC12CC3CC(CC(C3)C1)C2)c1ccccc1 (stereo unspecified) | 1.3%
7 | Cc1ccc2cccc(OC(=O)c3ccc4c(c3)OCCO4)c2n1 | 54% (active)
8 | COc1ccc(N2CCN(C(=O)COc3ccc4ccccc4c3)CC2)cc1 | 6.1%
9 | COc1ccccc1NC(=O)c1ccc(-c2ccccc2F)o1 | -0.4%
10 | CC(=O)NC(c1ccc([N+](=O)[O-])cc1)c1c(O)ccc2ccccc12 (stereo unspecified) | 34.2%
11 | O=C(N1CCOCC1)N(CCN1CCOCC1)Cc1cccc2ccccc12 | 6.2%
12 | Cc1cccc(C)c1NS(=O)(=O)c1ccc2c(c1)C(=O)c1ccccc1C2=O | 21%
13 | CCOc1ccc(N=C2Sc3nc4ccc(C)cc4cc3CN2CCOC)cc1 | 9.3%
14 | Cc1cc(NC(=O)CSc2nnc(C3CC3)n2-c2ccccc2)no1 | -7.9%
15 | CCCn1c(O)c(CN2CCCCC2)c(C)c(C#N)c1=O | 57.4% (active)
16 | O=S(=O)(/N=C/c1c(O)ccc2ccccc12)c1cccs1 | 27.7%
17 | COc1cccc(C2=NCCc3cc4c(cc32)OCO4)c1OC | 1.3%
18 | COc1cccc(C2CC(=O)N3CN(c4cccc(Cl)c4C)CSC3=C2C#N)c1OC (stereo unspecified) | 0.2%
19 | Oc1c(C2=NCCNC(C(F)(F)F)=C2)ccc2ccccc12 | 54.4% (active)
20 | CCC(Sc1nc(C)cc(C)n1)C(=O)Nc1cc(C)on1 (stereo unspecified) | -8.4%
21 | CCn1c(CN2CCN(CCO)CC2)nc2ccccc21 | 2.7%
22 | CC(C)NC1=C(Cl)C(=O)c2ccccc2C1=O | -32%
23 | COc1ccc(CN2CCNC(=O)C2CC(=O)N2CCCCO2)cc1OC (stereo unspecified) | 45.9%
24 | CC(=O)Nc1ccc(/C=C(\C#N)C(=O)NC2CCCCC2)cc1 | 4.7%

Row | SMILES | inhibition
25 | Cc1ccc(-c2cn3c(n2)SCC3)cc1 | 1%
26 | NC(=O)c1ccc(C(=O)c2ccc([N+](=O)[O-])cc2)cc1 | -7.6%
27 | O=C(CN1C(=O)C2C3CCC(C3)C2C1=O)NCc1ccco1 (stereo unspecified) | 6.5%
28 | N#CC1=C(N)Oc2cc3ccccc3cc2C1c1cccs1 (stereo unspecified) | 7.9%
29 | Cc1c(N=Cc2ccc(O)c(Br)c2)cccc1[N+](=O)[O-] | 12.1%
30 | COc1ccc(N2CCN(c3ccc(C(N)=O)cc3[N+](=O)[O-])CC2)cc1 | 16.5%
31 | CCN(CC)c1ccc(/C=N/NC(=S)NCc2ccccc2)c(O)c1 | 1.2%
32 | CCc1cc(C(=O)Cc2cnn(-c3ccccc3)c2)c(O)cc1O | 15.5%
33 | Cc1ccccc1N1CC(=O)N(c2ccccc2C)CC1=O | -4.3%
34 | COc1ccc(-c2nc(N3CCCC3)[nH]c(=O)c2C#N)cc1 | -5.5%
35 | COc1ccc(NC(=O)c2ccc3snnc3c2)cc1 | -1.3%
36 | COc1ccc2c(c1)-c1nc(NC(=O)c3ccco3)sc1CC2 | 32.9%
37 | COc1ccc(CNC(=S)Nc2ccc(OC)cc2)cc1 | 7.4%
38 | CCOC(=O)c1nn(-c2ccccc2)c(=O)c2c(N)scc12 | 63.3% (active)
39 | CC(=O)N1C(c2ccccc2)CC(=O)OC1c1ccc2c(c1)OCO2 (stereo unspecified) | 9.9%
40 | CCN(CC)C(=O)Cn1cc(S(=O)(=O)CC(=O)NCCc2ccc(OC)c(OC)c2)c2ccccc21 | 20.4%
41 | CCC(=O)Nc1cccc(NC(=O)COc2ccc(OC)cc2)c1 | 6.7%
42 | CCOC(=O)C(C(=O)OCC)c1cc(Br)c2noc3c2c1C(=O)c1ccccc1-3 | 52.1% (active)
43 | Cc1ccccc1Nc1nc(N)nc(CN2CCN(Cc3ccc4c(c3)OCO4)CC2)n1 | -1.7%
44 | Cn1cnnc1SC/C(O)=C(\C#N)c1nc2ccccc2[nH]1 | 0.7%
45 | Nc1ccc(OCC(O)C[n+]2ccc(CCS(=O)(=O)[O-])cc2)cc1 (stereo unspecified) | 53.8% (active)
46 | O=C(Nc1ccc2nc(-c3ccccn3)c(-c3ccccn3)nc2c1)N1CCOCC1 | 62.6% (active)
47 | CN(C)CCCNc1oc(-c2ccccc2)nc1C#N | -7.3%
48 | Cc1ccc2cccc(OCCOCCOc3ccccc3Br)c2n1 | 35.7%

Row | SMILES | inhibition
49 | CCCN=Cc1c(CCC)[nH]n(-c2nc3ccccc3s2)c1=O | 4.7%
50 | Oc1ccc2oc3c(c2c1/C=N/n1cnnc1)CCCC3 | 9.3%
51 | Cc1ccc(CCNC(=O)C2CCCN(C(=O)N(C)C)C2)cc1 (stereo unspecified) | -6.4%
52 | COC(=O)C1Sc2[nH]c(=O)sc2C2c3ccccc3OC(=O)C12 (stereo unspecified) | 29.7%
53 | Oc1ccc2ccccc2c1C=Nc1ccc(Cl)cn1 | 75.2% (active)
54 | COc1cc(/C=N/NC(=O)C(Cc2c[nH]c3ccccc23)NC(=O)OCC(C)C)cc([N+](=O)[O-])c1OCc1ccccc1 (stereo unspecified) | 53.6% (active)
55 | N#CC1(C#N)CC(C=O)=C(N)C1(C#N)CC(=O)c1ccc(F)cc1 (stereo unspecified) | 52.8% (active)
56 | Cc1ccc2nsnc2c1NS(=O)(=O)c1c(C)ccc2nsnc12 | 30.6%
57 | CC(=O)OCCN(C)c1cc(SC(C)C)c2nonc2c1[N+](=O)[O-] | 24.4%
58 | CCOC(=O)Cc1csc(NC(=O)c2csc3c2CCCC3)n1 | 2%
59 | CN(C)/C=N/c1nc(-c2ccc3c(c2)OCO3)cs1 | 7.4%
60 | O=C(CN1CCN(Cc2ccccc2)CC1)N1CCCc2c1c(=O)oc1ccc(O)cc21 | 3.1%
61 | COc1ccc(N(C)S(=O)(=O)c2cccc(C(=O)NCC3CCCO3)c2)cc1 (stereo unspecified) | -3.8%
62 | CCOC(=O)c1cn2ccc(C)cc2n1 | 10%
63 | CC(=O)c1cc2c(cc1NC(=O)CCc1ccccc1)OCO2 | 0.5%
64 | CCCc1cc(=O)oc2c(C)c3occ(C)c3cc12 | 2.8%
65 | COc1ccc(C(=O)N/N=C/c2c(CO)cnc(C)c2O)cc1 | -36.3%
66 | CCN(CC)S(=O)(=O)c1ccc(N2C(=O)Nc3ccccc3N2O)cc1 | -8.2%
67 | COc1ccc(C(=O)N2CCCC2)cc1S(=O)(=O)N1CCC(C)CC1 | 5.6%
68 | CNC(=O)C(=O)NCCCN1CCOCC1 | -4.4%
69 | Cc1cccc(COCC(CC(C)C)N2CCN(C(=O)c3ccc(C(F)(F)F)cc3)CCC2=O)c1 (stereo unspecified) | -9%
70 | Cc1cccc(-n2nc3c(c2NC(=O)c2ccc(Br)o2)CSC3)c1 | -0.5%
71 | O=C(N/N=C/c1c[nH]c2ccccc12)c1ccn(Cc2ccc(Cl)cc2)n1 | 1.6%
